In PubChem BioAssay (NCATS):
Results filed as inconclusive are left out. Activity calls are given as the source filed them. Unless noted, calls follow the shape of the dose curve; as a rule, active = well fitted curve in the direction sought with a large enough effect; inconclusive = small, poorly fitted or top-dose-only effect, or another doubt; inactive = no such curve, though single readings can be large; an effect the other way counts as inactive or inconclusive.

Assays:
[1] = MultiTox-Fluor Cytotoxicity Assay - LYMP1-003 - Dead Cells (AID 961); also: nearly all actives have a fitted effect of over 70% in size; also: potency is read from the fitted curve at half-maximal effect
Outline: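 LYMP1-003 human lymphoblastoid cells (2500/well) exposed to compound 16 h at 37 C in complete medium; dead-cell protease read with bis-AAF-R110 fluorescence (Ex/Em 485/520) after 60 min at room temperature. Normalized to DMSO and 15 uM tetraoctylammonium bromide; AC50 from Hill fit.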

[2] = Cell Viability - LYMP2-005 (AID 967); also: potency is read from the fitted curve at half-maximal effect
Outline: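 qHTS viability screen in LYMP2-005 cells: 24 h at 37 C with compound, ATP luminescence via CellTiter-Glo, AC50 from Hill curves.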

[3] = Cell Viability - LYMP2-009 (AID 968); also: nearly all actives have a fitted effect of over 55% in size; also: potency is read from the fitted curve at half-maximal effect
[4] = Cell Viability - LYMP2-011 (AID 969);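 also: cells exposed to compound for 24 hours; nearly all actives have a fitted effect of over 60% in size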; also: potency is read from the fitted curve at half-maximal effect
Outline: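 2500 cells/well, 5 hr 37 C; compound added, 24 hr 37 C; CellTiter-Glo 30 min RT; luminescence. qHTS concentration-response, Hill-equation AC50. Tetraoctylammonium bromide positive control.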

[5] = Cell Viability - LYMP2-021 (AID 974);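 also: compound exposure lasts 24 hours at 37 °C; nearly all actives have a fitted effect of over 55% in size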; also: potency is read from the fitted curve at half-maximal effect
Outline: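 Plate 2500 lymphoblastoid cells per well and incubate 5 hr at 37 C. Add compounds over a concentration range and incubate 24 hr at 37 C. Add CellTiter-Glo, wait 30 min at room temperature, read luminescence.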

[6] = Cell Viability - LYMP2-012 (AID 982);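 also: cellular ATP by luciferase luminescence where a drop means cytotoxicity; cells exposed to compound for one day before reading; nearly all actives have a fitted effect of over 55% in size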; also: potency is read from the fitted curve at half-maximal effect
[7] = biological target: Voltage-gated inwardly rectifying potassium channel KCNH2 (Homo sapiens) (UniProt Q12809); test: qHTS Assay for Small Molecule Inhibitors of the Human hERG Channel Activity (AID 588834);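 also: lower thallium flux fluorescence means stronger hERG block; nearly all actives have a fitted effect of over 50% in size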; also: potency is read from the fitted curve at half-maximal effect
Outline: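 Measured: FluxOR fluorescence after thallium stimulation in U2OS cells transduced with hERG by baculovirus. Compounds pre-incubated around 10 min; medium Opti-MEM with 2% FCS. AC50 from Hill equation.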

[8] = qHTS assay for small molecule activators of the p53 signaling pathway (AID 651743; active = well fitted activation curve with a large enough effect in the signal ratio, not every such curve was filed as active; the % refers to the signal ratio; also: potency is read from the fitted curve at half-maximal effect; as to activation: series mostly up to about 92 µM; % of control where 0% means no effect); details: HCT-116 p53RE-bla, beta-lactamase FRET ratio, 16 h; activation: stronger effect = higher value
Outline: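 p53RE-bla HCT-116 cells carrying a beta-lactamase reporter under p53 response elements were exposed to compounds for 16 hours at 37 C. Reporter activity read as fluorescence after 2 hours at room temperature with LiveBLAzer B/G FRET substrate.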

[9] = qHTS assay for small molecule disruptors of the mitochondrial membrane potential - 5 hr assay (AID 651755; calls by dose curve; also: nearly all actives have a fitted effect of over 40% in size; also: potency is read from the fitted curve at half-maximal effect)
Outline: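 HepG2 cells (2,000/well), attached overnight, exposed to compound 5 hr at 37C, then Mito-MPS dye 30 min. Fluorescence read for monomers (490/535 nm) and aggregates (540/590 nm).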

[10] = qHTS assay for small molecule agonists of the antioxidant response element (ARE) signaling pathway measured by Nrf2-dependant transcriptional activity (AID 720636; active = well fitted curve in the direction sought with a large enough effect in the repeat runs; an effect the other way counts as inactive or inconclusive; also: % of control where 0% means no effect)
Outline: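 ARE-luc HepG2 cells carrying an Nrf2-responsive luciferase reporter, in medium with 1% dialyzed FBS, exposed to compound for 16 hr at 37 C, 5% CO2. Luminescence read 30 min after ONE-Glo addition.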

[11] = qHTS assay for small molecule antagonists of the retinoid-related orphan receptor gamma (ROR-gamma) signaling pathway - cell viability counter screen (AID 720652; active = well fitted curve in the direction sought with a large enough effect in the repeat runs; an effect the other way counts as inactive or inconclusive;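 also: compound exposure lasted 16 hr before ATP read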; also: potency is read from the fitted curve at half-maximal effect)
Outline: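 Luminescence from CellTiter-Glo after 30 min at room temperature reported cellular ATP as the cytotoxicity measure. Cells were the CHO reporter line with doxycycline-induced ROR-gamma expression, exposed to compound for 16 hr at 37 C.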

[12] = qHTS assay for cell viability of the p53RE-bla HCT-116 cell line (AID 743292); also: nearly all actives have a fitted effect of over 55% in size; also: potency is read from the fitted curve at half-maximal effect
Outline: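 CellSensor p53RE-bla HCT-116 cells (4,000/well) pre-incubated 5 h at 37 C, then exposed to compounds in DMSO for 16 h at 37 C. Viability read as ATP content by CellTiter-Glo luminescence after 30 min at room temperature.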

[13] = biological target: Mitogen-activated protein kinase 10 (Mus musculus) (UniProt Q61831); test: JNK3 AlphaScreen Assay (AID 530; active = well fitted curve in either direction with a large enough effect, not every such curve was filed as active;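 also: kinase came from lysate of stimulated human HepG2 cells; signal reports phosphorylation of biotinylated GST-cJun 1-79 at Ser73 with 10 µM ATP; series mostly up to about 57 µM; % is scaled to controls: 0 for no effect and ±100 for the full control effect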)
Outline: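 Pre-activated (IL-1β/TNFα) JNK3 in HepG2 lysates phosphorylates biotin-GST-cJun(1-79), 10 uM ATP; anti-phospho-cJun(Ser73) AlphaScreen read at room temperature, pH 7.6 Tris buffer. Compounds pre-incubated 15 min as titrations.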

[14] = Cellular Toxicity (caspase-3) SHSY5Y (AID 657); also: potency is read from the fitted curve at half-maximal effect
Outline: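 Cells plated and incubated 5 h at 37 °C, dosed over a concentration range, incubated 16 h, then given Caspase-Glo 3/7 reagent for 1 h at room temperature before luminescence reading. Staurosporine (10 uM) defined full stimulation.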

[15] = Cell Viability - LYMP2-017 (AID 972); also: potency is read from the fitted curve at half-maximal effect
Outline: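 2500 cells/well, 5 h 37 C; cpd 24 h 37 C in complete medium; CellTiter-Glo, 30 min RT; luminescence (ATP). AC50 via Hill fit, qHTS.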

[16] = Cell Viability - LYMP2-023 (AID 975); also: potency is read from the fitted curve at half-maximal effect
Outline: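 2500 cells/well, 5 hr 37 C; cpd 24 hr 37 C; CellTiter-Glo, 30 min RT; luminescence. qHTS conc-response, Hill fit -> AC50. Pos ctrl tetraoctylammonium bromide.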

[17] = Cell Viability - LYMP2-007 (AID 979);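 also: cells exposed to compound for 24 h before reading; nearly all actives have a fitted effect of over 60% in size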; also: potency is read from the fitted curve at half-maximal effect
Outline: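 Luminescent ATP signal (CellTiter-Glo) serves as the viability read-out after 24 hr compound treatment of lymphoblastoid cells in complete medium at 37 C. Concentration-response data were fitted to the Hill equation to give AC50 values.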

[18] = Cell Viability - LYMP2-020 (AID 986); also: nearly all actives have a fitted effect of over 55% in size; also: potency is read from the fitted curve at half-maximal effect
Outline: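 Luminescent ATP signal (CellTiter-Glo, 30 min at room temperature) is the read-out after 24 h compound treatment of lymphoblastoid cells at 37 C. AC50 values come from Hill-equation fits across concentrations.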

[19] = Cell Viability - LYMP1-002 - Assay at 40 hr (AID 994); also: nearly all actives have a fitted effect of over 60% in size; also: potency is read from the fitted curve at half-maximal effect
Outline: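 Luminescent ATP signal served as the viability readout, with decreases taken as toxicity. Cells were treated with compounds across a concentration range for 40 hours at 37 C, and AC50 values came from standard Hill modeling.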

[20] = Cellular Toxicity (caspase-3) SK-N-SH (AID 661);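 also: 0% = DMSO basal and 100% = 10 µM staurosporine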
Outline: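 Human neuroblastoma SK-N-SH, 1500 cells/well, 5 hr pre-incubation, then compound 16 hr, 37 °C. Caspase-Glo 3/7 reagent, 1 hr RT, luminescence. Norm. to DMSO/10 uM staurosporine; Hill-fit AC50.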

Chain of Voltage-gated inwardly rectifying potassium channel KCNH2 (Homo sapiens) (Q12809 whole entry, looked up): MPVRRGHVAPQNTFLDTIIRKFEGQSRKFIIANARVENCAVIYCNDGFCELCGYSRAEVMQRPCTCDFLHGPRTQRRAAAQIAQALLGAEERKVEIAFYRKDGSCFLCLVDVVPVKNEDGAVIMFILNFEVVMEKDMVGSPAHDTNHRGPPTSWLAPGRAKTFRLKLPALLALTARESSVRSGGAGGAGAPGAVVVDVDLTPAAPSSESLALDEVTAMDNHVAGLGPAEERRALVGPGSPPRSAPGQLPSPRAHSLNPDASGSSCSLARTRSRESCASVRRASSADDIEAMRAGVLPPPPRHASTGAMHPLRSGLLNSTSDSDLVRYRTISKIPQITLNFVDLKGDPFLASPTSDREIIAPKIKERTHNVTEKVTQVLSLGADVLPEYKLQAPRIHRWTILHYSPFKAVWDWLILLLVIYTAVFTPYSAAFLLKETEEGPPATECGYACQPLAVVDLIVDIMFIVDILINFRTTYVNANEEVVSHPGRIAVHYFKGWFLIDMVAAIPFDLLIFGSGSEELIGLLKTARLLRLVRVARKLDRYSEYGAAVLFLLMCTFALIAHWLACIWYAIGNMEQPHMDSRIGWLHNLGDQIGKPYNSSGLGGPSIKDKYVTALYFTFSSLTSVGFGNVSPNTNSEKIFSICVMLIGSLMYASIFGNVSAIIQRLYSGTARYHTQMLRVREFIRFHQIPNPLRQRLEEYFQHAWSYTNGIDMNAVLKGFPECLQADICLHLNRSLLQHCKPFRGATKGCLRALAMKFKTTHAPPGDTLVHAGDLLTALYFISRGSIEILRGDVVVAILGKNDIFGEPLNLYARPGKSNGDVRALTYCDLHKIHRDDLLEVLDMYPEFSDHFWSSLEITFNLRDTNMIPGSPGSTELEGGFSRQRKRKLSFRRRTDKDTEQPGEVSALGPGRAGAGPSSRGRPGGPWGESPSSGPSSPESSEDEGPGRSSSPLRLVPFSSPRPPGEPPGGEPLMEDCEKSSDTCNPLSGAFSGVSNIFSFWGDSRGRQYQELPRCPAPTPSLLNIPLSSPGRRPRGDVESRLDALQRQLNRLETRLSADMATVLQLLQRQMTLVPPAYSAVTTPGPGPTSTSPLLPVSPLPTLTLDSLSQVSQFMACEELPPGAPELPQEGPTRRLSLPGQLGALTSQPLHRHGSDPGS

ClC1=C(Cl)C2(Cl)C3C(Cl)C(Cl)CC3C1(Cl)C2(Cl)Cl (centres undefined)
inactive: Potency [2] | Potency [3] | Potency [4] | Potency [5] | Potency [6] | activation [8] 0.792% | Potency [9] | Potency [10]
active: Potency [1] 50.1 µM | Potency [7] 35.5 µM | Potency [11] 66.8 µM | Potency [12] 50.1 µM

N#CC(Cl)Cl
inactive: outcome [13] | Potency [14] | Potency [1] | Potency [2] | Potency [19] | Potency [7] | Potency [9]
active: Potency [3] 15.8 µM | Potency [4] 20 µM | Potency [15] 39.8 µM | Potency [5] 25.1 µM | Potency [16] 25.1 µM | Potency [17] 20 µM | Potency [18] 10 µM | Potency [8] 39.8 µM | Potency [11] 21.1 µM | Potency [12] 44.7 µM

O=C(O)C1C(C(=O)O)C2(Cl)C(Cl)=C(Cl)C1(Cl)C2(Cl)Cl (centres undefined)
inactive: outcome [13] | Potency [14] | outcome [20] | Potency [1] | Potency [2] | Potency [3] | Potency [4] | Potency [15] | Potency [5] | Potency [16] | Potency [17] | Potency [6] | Potency [18] | Potency [19] | Potency [7] | activation [8] -3.18% | Potency [9] | Potency [10] | Potency [11] | Potency [12]

Clc1ccc(C(c2ccc(Cl)cc2)C(Cl)Cl)cc1
inactive: outcome [20] | Potency [2] | Potency [3] | Potency [4] | Potency [15] | Potency [5] | Potency [16] | Potency [17] | Potency [6] | Potency [18] | activation [8] 6.6% | Potency [10]
active: Potency [14] 50.1 µM | Potency [19] 50.1 µM | Potency [7] 22.4 µM | Potency [9] 66.8 µM

O=[N+]([O-])c1ccccc1Cl
inactive: Potency [10]

C[C@@H]1CC[C@@]2(OC1)O[C@H]1[C@@H](O)[C@H]3[C@@H]4CC[C@H]5C[C@@H](O[C@@H]6O[C@H](CO)[C@H](O[C@@H]7O[C@H](CO)[C@@H](O)[C@H](O[C@@H]8OC[C@@H](O)[C@H](O)[C@H]8O)[C@H]7O[C@@H]7O[C@H](CO)[C@@H](O)[C@H](O[C@@H]8O[C@H](CO)[C@@H](O)[C@H](O)[C@H]8O)[C@H]7O)[C@H](O)[C@H]6O)[C@H](O)C[C@]5(C)[C@H]4CC[C@]3(C)[C@H]1[C@@H]2C
inactive: outcome [13] | Potency [14] | outcome [20] | Potency [10]
active: Potency [1] 10 µM | Potency [2] 15.8 µM | Potency [3] 12.6 µM | Potency [4] 20 µM | Potency [15] 25.1 µM | Potency [5] 15.8 µM | Potency [16] 25.1 µM | Potency [17] 25.1 µM | Potency [6] 15.8 µM | Potency [18] 12.6 µM | Potency [19] 7.94 µM | Potency [7] 25.1 µM | Potency [9] 26.6 µM | Potency [11] 11.9 µM | Potency [12] 35.5 µM

C[C@H]1CC[C@@H]2[C@@H](C)C(=O)O[C@H]3O[C@@]4(C)CC[C@@H]1[C@]32OO4
inactive: outcome [13]

O=c1ccc2cc(O[C@@H]3O[C@@H](CO)[C@@H](O)[C@@H](O)[C@H]3O)c(O)cc2o1
inactive: outcome [13]

CC(C)(O)[C@H]1[C@H]2OC(=O)[C@@H]1[C@]1(O)C[C@H]3O[C@]34C(=O)O[C@H]2[C@]14C
inactive: outcome [13]

COc1cc2c(cc1OC)-c1c(O)c(OC)cc3c1[C@@H](C2)N(C)CC3
inactive: outcome [13]

COc1cc2c(cc1OC)-c1c(OC)c(OC)c(CO)c3c1[C@H](C2)N(C)CC3
inactive: outcome [13]

COC1=C[C@H]2[C@@H]3Cc4ccc(OC)c(O)c4[C@@]2(CCN3C)CC1=O
inactive: outcome [13]

OC[C@H]1CCCN2CCCC[C@@H]12
inactive: outcome [13]

CC1=CC(=O)C2=C(C)C[C@H](O)[C@@H]3[C@@H](OC(=O)[C@H]3C)[C@H]12
inactive: outcome [13]

CC[C@H](CO)NC(=O)[C@H]1C=C2c3cccc4[nH]cc(c34)C[C@H]2N(C)C1
inactive: outcome [13]
